Results: PubChem BioAssay (NCI)
The panel holds about 83,000 compounds, 20% with a hit somewhere; the sample as a whole holds those more often.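 Results are percent growth after 48 hours of single-concentration exposure. 100 means growth as in untreated cells, lower positive values show inhibition; negative values down to -100 show cell death.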 Values without a mark were called inactive. Active and inactive are the calls of the source.

test system: NCI/ADR-RES ovarian; experiment: NCI-60 one-dose screen, 48 h (100 = growth as untreated, 0 = no growth, -100 = all killed); conditions: 10 µM unless noted
Protocol: Growth inhibition of the NCI/ADR-RES human […] tumor cell line is measured as a screen for anti-cancer activity. Cells are grown in 96 well plates and exposed to the test compound for 48 hours. Compounds are tested at a single concentration, which is 10^-5 M for most compounds. The reported endpoint is percent growth (GI% or GIPRCNT), where numbers from 0 - 100% represent growth inhibition, and numbers from -100% - 0 represent cell death. For example, a value of 40 represents 60% growth inhibition. A value of 0 means no net growth occurred over the course of the experiment. A value of -40 indicates 40% of cells at the beginning of the experiment died by the end of the experiment. A value of -100 means all cells are dead at the end of the experiment.
NCI-60 Human Tumor Cell Lines Screen was performed using the standard one-dose NCI protocol, which is described in more detail at https://dtp.cancer.gov/discovery_development/nci-60/default.htm.
Compounds with GIPRCNT values below 10 were considered active. Activity score was based on GIPRCNT using the following formula: […]
Score is 0 for GIPRCNT values of 100 or above, 50 for GIPRCNT values of 0, and 100 for GIPRCNT values of -100.

First: C=C1C(=O)O[C@H]2[C@H]1CC/C(COC(=O)c1ccc(C(=O)O)s1)=C\CC[C@@]1(C)O[C@@H]21
Second: COc1ccc2c(c1)c(-c1nc(-c3c[nH]c4ncccc34)cs1)cn2CCCN1CCOCC1
The growth of the first is lower: 42% for the first, 43.4% for the second.

Compared with `COc1ccc(C2=NN(C(C)=O)C(c3cn(-c4ccccc4)nc3-c3ccc(Cl)cc3)C2)cc1` (stereo not given), `Cc1ccc(C2CC(c3nc(-c4ccc(Cl)cc4)oc3C)=NN2C(=O)c2ccncc2)cc1` (stereo not given) is higher in growth: 15.3% for the first, 88.1% for the second.

Going from `Nc1[nH]c(=S)nc2oc(-c3ccccc3)c(-c3ccccc3)c12` to `S=c1[nH]c(=S)c2c(-c3ccccc3)c(-c3ccccc3)oc2[nH]1`, the growth rises from 98.9% to 103%.

Compared with `C=C(C)[C@@H]1CC[C@]2(C)[C@H](CC=C3[C@@H]4CC(C)(C)CC[C@]4(CO)CC[C@]32C)[C@@]1(C)CCCN`, `C#CCO[C@H]1CC(CC#C)(CC#C)C(=O)[C@@H]2[C@H]1[C@H]1C[C@@H]3[C@@]4(C)CCC[C@@](C)(C(=O)OC)[C@@H]4CC[C@@]23C=C1C(C)C` is higher in growth: 49.1% for the first, 78.5% for the second.

Going from `COc1ccc(C[n+]2c3ccccc3n3c4ccc(N)cc4ccc32)c(OC)c1OC` to `COc1cc(-c2nc3sccn3c2-c2ccnc(NCCNS(=O)(=O)c3ccc(Cl)cc3)n2)ccc1F`, the growth falls from 103% to 13.7%.

First: CCCCNC(=O)Oc1ccc(/C(=C(/C)Cc2ccc(OC)cc2)c2ccc(OCCN3CCCCC3)cc2)cc1
Second: CN1CCN(c2ccc(NC(=O)c3cncnc3Nc3ccc(OCc4cccc(F)c4)c(Cl)c3)cc2)CC1
The growth of the first is higher: 81.9% for the first, 75.2% for the second.

Compared with `COC(=O)CCC/C=C\C[C@H]1C=CC(=O)/C1=C/C[C@@H](O)C/C=C\CC(F)(F)F`, `C=CCC(CCCC)(C(=O)OCC)C(=O)OCC` is higher in growth: 14% for the first, 108% for the second.

Compared with `CCOc1cccc(/C=N/NC(=O)c2cccc(Nc3ccnc(C(F)(F)F)c3)c2)c1O`, `CCN(CC)c1ccc(/C=N/NC(=O)Cc2ccc(Nc3ccnc(C(F)(F)F)c3)cc2)c(O)c1` is lower in growth: 37.6% for the first, 18.3% for the second.

First: CCSc1oc(C)nc1[P+](c1ccccc1)(c1ccccc1)c1ccccc1
Second: Nc1nc(N)c(N=Nc2ccccc2)c(-c2ccccc2)n1
The growth of the first is higher: 97.8% for the first, 75.1% for the second.

Compared with `Cc1nnc(-c2ccc3c(c2)nc(/C=C/c2ccccc2)n3C2CCCCC2)o1`, `N#Cc1nc(-c2ccccc2)oc1S(=O)(=O)N1CCN(c2ccc(F)cc2)CC1` is higher in growth: 85.2% for the first, 96.4% for the second.

First: N=c1c(S(=O)(=O)c2ccccc2)cc2c(=O)n3ccccc3nc2n1CC1CCCO1 (stereo not given)
Second: O=C1c2cccc3cccc(c23)C(=O)N1C/C=C/c1ccc2c3c(cccc13)C(=O)N(CCO)C2=O
The growth of the first is higher: 98.7% for the first, 80.2% for the second.

Compared with `Nc1nc2c(c3ncccc13)C(c1cccc(Cl)c1)Cc1ncccc1-2` (stereo not given), `O=C(NC1CC(F)C1)c1cc2cccnc2n1-c1ccc(Cl)c(Cl)c1` (stereo not given) is higher in growth: 18.7% for the first, 90.1% for the second.

First: C=CC(=O)Nc1ccc(Oc2nccc(Nc3nnc(-c4ccc(C)cc4)s3)n2)cc1
Second: Cc1ccc(C(=O)Nc2cccc(C#Cc3cccc4[nH]nc(N)c34)c2)cc1C(F)(F)F
The growth of the first is lower: 59.1% for the first, 74.1% for the second.

Going from `CC1=CC(c2ccco2)=C2C(N)=NNC2N1` (stereo not given) to `O=C(Nc1ccc(Br)cc1)C1=NCCCCN1`, the growth falls from 98.9% to 82.5%.

Work on `[2H]C([2H])([2H])Oc1ccc(F)cc1/C=C/C(=O)/C=C(O)/C=C/c1cc(F)ccc1OC([2H])([2H])[2H]` yielded a growth of 89.9%.

`COc1cccc(/C=C/C(=O)c2cc3c(N)c(C(=O)Nc4cccc5ccccc45)sc3nc2C)c1` was tested, and the growth was 4.18% (active).
With `O=C(Nc1ncc(Cc2ccccc2)s1)c1ccc2c(c1)OCCCO2` the growth was 9.35% (active).
In the case of `COc1ccc2c(c1)CCc1[nH]nc(-c3cc(OC)c(OC)c(OC)c3)c1-2`, the growth is reported as 0.961% (active).
`C=C(c1ccc(OC)c(/C=C/C(=O)c2ccc3c(c2)OCO3)c1)c1cc(OC)c(OC)c(OC)c1` was tested, and the growth was 5.57% (active).
With `CN(Cc1cc(Br)cc(Br)c1O)Cc1cc(Br)cc(Br)c1O` the growth was 9.38% (active).
In the case of `CCOC(=O)c1c(C)c2c(n1Cc1ccccc1)CSCC2=O`, the growth is reported as -5.65% [100 µM] (active).
For `O=C(Nc1ccccc1O)c1ccc(CNC(=O)c2ccsc2Nc2ccnc(C(F)(F)F)c2)cc1`, the growth was 8.13% (active).
For `Cc1nc2ccccc2c(/C=C/c2ccccc2)c1C(=O)/C=C/c1ccccc1`, the growth was 7.26% (active).
For `COc1ccc(-c2cc(-c3ccccc3)nc(N3CCN(CCNc4ccnc5cc(Cl)ccc45)CC3)n2)cc1`, the growth was -63.2% (active).
With `O=C1c2ccccc2C(=O)c2c1cc1c(c2[N+](=O)[O-])OCO1` the growth was -11.7% (active).

For `Cc1ccc(C)c2c(C)c(C(=O)Nc3cccc(-n4cccn4)c3)oc12`, the growth was 54.3% [50 µM].
